Screening results: PubChem, National Center for Advancing Translational Sciences (NCATS)
Compounds with a hit are over-represented: about 9.2% of the library has one in this group of screens.
ELG1 DNA repair: inhibitors of ELG1-dependent DNA repair in HEK293T cells | HEK293T ELG1-luciferase reporter, luminescence, 16 h; DNA damage induced by 5-fluorouridine | Potency, µM (titrated, usually from 46.1 µM), most hits filed as inhibitors | 330,000 tested, 2.3% active | AID 504467; also: nearly all actives have a fitted effect of over 55% in size
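DMSO vehicle served as the neutral condition. Each well held 2,000 cells given 5-fluorouridine plus compound; after 16 hr at 37 °C/5% CO2, ONE-Glo was added and luciferase measured 30 min later.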
NPC1 promoter act: NPC1 promoter activation. Huh7 NPC1 promoter luciferase reporter, 24 h. Potency, µM (top dose mostly 9.22 µM), actives largely listed as activators. 320,000 tested, 2.4% active; also: nearly all actives have a fitted effect of over 60% in size
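Luminescence read-out of NPC1 promoter-driven luciferase in stably transfected Huh7 cells; compounds delivered in DMSO and left 24 h at 37C, 5% CO2, qHTS titration format.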
Rab9 promoter act: activates the Rab9 promoter; Huh7 Rab9 promoter-luciferase reporter, luminescence, 24 h; Potency, µM (series often up to 9.22 µM), hits mostly activators; 320,000 tested, 2.8% active; also: nearly all actives have a fitted effect of over 60% in size
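Huh7 reporter line, Rab9 promoter upstream of luciferase. Compound exposure 24 h at 37 °C in reduced-serum medium with 10% FBS. Read-out: luminescence.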
FLuc counter: firefly luciferase modulation, counter-screen for miR-21 project. Potency, µM (titrated, usually from 57.5 µM), hits mostly inhibitors. AID 588342. 360,000 tested, 6.9% active. purified FLuc, Km substrates, luminescence inhibition; also: nearly all actives have a fitted effect of over 55% in size
Target sequence (P08659 whole entry, looked up): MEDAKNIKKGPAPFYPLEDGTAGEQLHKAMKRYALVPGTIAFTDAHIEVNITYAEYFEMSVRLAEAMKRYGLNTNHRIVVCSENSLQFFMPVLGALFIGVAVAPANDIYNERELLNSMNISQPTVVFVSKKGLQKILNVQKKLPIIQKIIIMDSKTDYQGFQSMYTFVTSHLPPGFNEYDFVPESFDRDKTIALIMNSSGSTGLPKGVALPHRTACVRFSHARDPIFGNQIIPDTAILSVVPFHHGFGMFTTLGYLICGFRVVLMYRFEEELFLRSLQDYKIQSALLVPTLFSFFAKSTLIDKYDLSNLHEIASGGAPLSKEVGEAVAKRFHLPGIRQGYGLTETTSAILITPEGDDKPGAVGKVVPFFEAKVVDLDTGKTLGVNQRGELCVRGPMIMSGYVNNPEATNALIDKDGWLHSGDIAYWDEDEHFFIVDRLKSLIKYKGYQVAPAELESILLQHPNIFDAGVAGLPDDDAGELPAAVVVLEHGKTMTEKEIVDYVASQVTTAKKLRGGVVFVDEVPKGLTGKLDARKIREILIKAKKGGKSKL
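Purified P. pyralis luciferase, 10 nM final, with Km-level 10 uM D-luciferin and 10 uM ATP in 50 mM Tris acetate pH 7.5, 10 mM Mg acetate, 0.01% Tween-20, 0.05% BSA; 6-point qHTS titration about 60 µM downward; luminescence read.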
ELG1 genotox: genotoxicity induction in ELG1-luciferase HEK293T cells; 330,000 tested, 1.3% active; AID 504466; Potency, µM (series often up to 46 µM), usual class: activators; HEK293T ELG1-luciferase reporter, luminescence, 16 h; also: nearly all actives have a fitted effect of over 60% in size
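Cells (2,000/well) expressing the ELG1-luciferase fusion are dosed by pin tool and kept 16 hr at 37 °C, 5% CO2. Signal comes from ONE-Glo luciferase reagent after 30 min at room temperature.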
SMN2 splice enh: increases expression of the SMN2 splice variant. AID 1458. HEK293 SMN2-luciferase splicing reporter, luminescence, 30-36 h. 210,000 tested, 2.8% active. Potency, µM (top dose mostly 46.1 µM), hits mostly activators; also: nearly all actives have a fitted effect of over 55% in size
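qHTS luciferase splicing reporter: luminescence rises when SMN2 exon 7 is included in transfected HEK293 cells. Compound exposure lasted 30-36 h at 37C, with 4.5 mM final sodium butyrate as control, followed by a ONE-Glo read.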
Of the large screens only hits and unclear results are named; the others gave an inactive call. Calls follow the shape of the dose curve; as a rule, active = well fitted curve in the direction sought with a large enough effect; inconclusive = small, poorly fitted or top-dose-only effect, or another doubt; inactive = no such curve, though single readings can be large; an effect the other way counts as inactive or inconclusive.

O=S(=O)(Nc1ccc(F)cc1)c1ccc(NS(=O)(=O)c2cccs2)cc1	none (no result: SMN2 splice enh)
CCOc1ccccc1-c1nc(CN2CCCN(C(=O)c3ccco3)CC2)c(C)o1	none (no result: SMN2 splice enh)
CCN(CC)C(=O)c1sc2c(c1C)c(=O)n(-c1ccc(Cl)c(Cl)c1)c(=O)n2CC(=O)Nc1cccc(OC)c1	none (no result: ELG1 DNA repair, NPC1 promoter act, Rab9 promoter act, ELG1 genotox, SMN2 splice enh)
O=C(NCc1ccc(Cl)cc1)C1CCCN(c2cnccn2)C1 (stereo not drawn)	none (no result: SMN2 splice enh)
O=C(/C=C/c1ccc([N+](=O)[O-])cc1)NCc1ccccn1	none
CN(C)C(=O)C1CCN(Cc2c[nH]c3ccccc23)CC1	none (no result: ELG1 DNA repair, NPC1 promoter act, Rab9 promoter act, FLuc counter, ELG1 genotox)
O=C(N/N=C\c1cccc(OC(=O)c2ccco2)c1)c1ccc2c(c1)OCO2	ELG1 DNA repair inconclusive, FLuc counter 1.7µM, ELG1 genotox 15µM, SMN2 splice enh inconclusive
OCCN1CCN(c2ncnc3scc(-c4ccc(F)cc4)c23)CC1	ELG1 DNA repair inconclusive (no result: SMN2 splice enh)
CC(CC(=O)c1cccs1)CC(=O)c1cccs1	ELG1 DNA repair inconclusive, NPC1 promoter act 2.8µM, Rab9 promoter act 2.8µM, FLuc counter 21µM, SMN2 splice enh inconclusive
COCC(=O)Nc1c(C(=O)Nc2cccc(OC)c2)oc2ccccc12	ELG1 DNA repair inconclusive, NPC1 promoter act 3.5µM, Rab9 promoter act 3.5µM, ELG1 genotox inconclusive, SMN2 splice enh 11µM
CN1CCC[C@H](C(=O)OCC(=O)[C@]2(O)CC[C@@H]3[C@H]4CCC5=CC(=O)CC[C@@]5(C)[C@H]4[C@@H](O)C[C@]32C)C1	none (no result: ELG1 DNA repair, NPC1 promoter act, Rab9 promoter act, FLuc counter, ELG1 genotox)
Cc1cc(C)cc(NC(=O)Nc2cccs2)c1	FLuc counter 9.53µM (no result: ELG1 DNA repair, NPC1 promoter act, Rab9 promoter act, ELG1 genotox)
Cc1ccc(S(=O)(=O)Cc2ccc(C(=O)NC3CCCCCC3)o2)cc1	none (no result: SMN2 splice enh)
O=C(Nc1ccc2c(c1)oc1ccc(S(=O)(=O)N3CCCC3)cc12)C1CC1	ELG1 DNA repair 16.4µM
Cn1c(=O)c(C(=O)Nc2ccccn2)c(O)c2ccccc21	ELG1 DNA repair inconclusive, NPC1 promoter act inconclusive, Rab9 promoter act 2.8µM, FLuc counter 4.8µM, ELG1 genotox inconclusive (no result: SMN2 splice enh)
O=C(NCCO)c1ccc2c3n(nc2c1)-c1ccc(Cl)cc1CO3	ELG1 DNA repair inconclusive, NPC1 promoter act 2µM, Rab9 promoter act 3.55µM, FLuc counter 6.01µM, ELG1 genotox inconclusive (no result: SMN2 splice enh)
COc1cccc(NC(=O)CSc2ncnc3c2oc2ccccc23)c1	none
CCC(C)[C@@H](N)C(=O)N/N=C/c1ccc2ncccc2c1 (stereo partly drawn)	none
O=C(Nc1ccc2c(c1)OCO2)c1ccc2nc[nH]c2c1	ELG1 DNA repair inconclusive, NPC1 promoter act inconclusive, Rab9 promoter act 3.5µM, FLuc counter 21µM, ELG1 genotox 16µM, SMN2 splice enh inconclusive
CCOc1ccc(NC(=O)c2ccc3c(SCC(=O)O)c4c(nc3c2)CCC4)cc1	FLuc counter 23.9µM (no result: ELG1 DNA repair, NPC1 promoter act, Rab9 promoter act, ELG1 genotox)
O=C(c1sc2cccc(Cl)c2c1Cl)N1CCN(CCc2ccccn2)CC1	none (no result: SMN2 splice enh)
O=C(NN=C1CCCC1)c1cc(-c2ccc(F)cc2)nc2ccccc12	ELG1 DNA repair inconclusive
COc1ccc(-c2cn3nc(SCC(=O)Nc4ccccc4F)ccc3n2)cc1	FLuc counter 1.1µM (no result: ELG1 DNA repair, NPC1 promoter act, Rab9 promoter act, ELG1 genotox, SMN2 splice enh)
CCc1nnc(NS(=O)(=O)c2ccc(N/C=C/C(=O)c3ccc(C)cc3)cc2)s1	FLuc counter 24µM, SMN2 splice enh inconclusive
Cc1ccccc1/C=C\c1nc2ccccc2c(=O)[nH]1	ELG1 DNA repair inconclusive, NPC1 promoter act inconclusive, Rab9 promoter act 0.56µM, FLuc counter 1.9µM, ELG1 genotox 18µM, SMN2 splice enh 10µM
COc1cccc(NC(=O)c2cccc(OC)c2OC)c1	ELG1 DNA repair inconclusive, NPC1 promoter act inconclusive, Rab9 promoter act inconclusive, FLuc counter 21µM, ELG1 genotox 10µM, SMN2 splice enh 16µM
COc1ccc(S(=O)(=O)N2CCN(C(=O)CCCN3C(=O)NC4(CCCC4)C3=O)CC2)cc1	none (no result: SMN2 splice enh)
Cc1ccc(NC(=O)CCC(=O)c2cccs2)c(Br)c1	ELG1 DNA repair inconclusive, NPC1 promoter act inconclusive, Rab9 promoter act 3.5µM, FLuc counter inconclusive, ELG1 genotox inconclusive (no result: SMN2 splice enh)
